# High-throughput results as filed in PubChem BioAssay.
# Sampled rows, rich in hits. Any-hit rate of the full collection: about 7.2%.
# LASV entry inh: Lassa virus entry inhibition | 300,000 compounds, 1.2% hits | Potency, µM (top dose mostly 37.9 µM), for inactives: at the highest dose activity change, negative = inhibition, hits mostly inhibitors | AID 540256 | Lassa virus pseudotype entry inhibition, cell reporter; calls by dose curve; tested in HEK293 cells; also: nearly all actives have a fitted effect of over 50% in size
# Marburg entry inh: inhibitors of Marburg virus binding or cell entry. 300,000 compounds, 1.8% hits. AID 540276. Marburg virus pseudotyped entry inhibition, cell reporter. Potency, µM (titrated, usually from 37.8 µM), for the others: at the highest dose activity change, negative = inhibition, usual class: inhibitors; calls by dose curve; tested in HEK293 cells
# Sm TGR block: S. mansoni TGR enzyme inhibition | Q962Y6 | purified TGR, DTNB reduction, TNB absorbance 405 nm | Potency, µM (series often up to 114 µM), for the others: at the highest dose activity change, negative = inhibition, hits mostly inhibitors | 360,000 compounds, 3% hits; also: nearly all actives have a fitted effect of over 60% in size
#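 TGR 20 nM + NADPH 100 uM (dispensed conc.), cpd preinc 15 min RT; start with NADPH (500 uM addition) then DTNB (15 mM addition). Kinetic TNB absorbance, 405 nm filter. Four-parameter Hill fit across titration.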
# FMDV inh: blocks foot and mouth disease virus. FMDV antiviral cell-based qHTS. Potency, µM (series often up to 57.9 µM), inactives show at the top dose activity change, negative = inhibition, actives largely listed as inhibitors. 410,000 compounds, 1.2% hits. AID 1159524; calls by dose curve; tested in HEK293T cells; also: read-out not given here; nearly all actives have a fitted effect of over 45% in size
# HCV inh: inhibitors of hepatitis C virus infection; Huh7.5.1 HCVcc-Cre infection, luciferase reporter, 44 h; Potency, µM (top dose mostly 41.8 µM), inactives show top-dose activity change, negative = inhibition, actives largely listed as inhibitors; 340,000 compounds, 3.4% hits
#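 Antiviral activity was scored by luciferase reporter output from cells infected with HCVcc-Cre (~0.5 moi) in presence of compound, 44 h infection period, cells seeded 1,000/well 4 h prior.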
# RE007 growth inh: less growth of the S. pombe RE007 Vpr strain. S. pombe RE007 Vpr strain, BacTiter-Glo ATP luminescence, 24 h. Potency, µM (doses to about 92.2 µM), for the others: at the highest dose activity change, negative = less growth, most hits filed as inhibitors. 360,000 compounds, 0.21% hits; active = well fitted falling curve with a large enough effect; inconclusive = small, poorly fitted or top-dose-only effect; inactive = no such curve, though single readings can be large or run the other way; also: nearly all actives have a fitted effect of over 50% in size
#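 Fission yeast strain RE007, carrying one chromosomally integrated HIV-1 vpr copy, was seeded at OD 0.01 in PMG+AL medium with 23 nL pinned compound. After 24 h at 30 °C and 99% humidity, viability was read by BacTiter-Glo luminescence.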
# The depositor's hits bear a star; ? = inconclusive; . = not tested or not shown; [ ] = another dose, or the depositor's remark. Unless noted, calls follow the shape of the dose curve; as a rule, active = well fitted curve in the direction sought with a large enough effect; inconclusive = small, poorly fitted or top-dose-only effect, or another doubt; inactive = no such curve, though single readings can be large; an effect the other way counts as inactive or inconclusive. % is scaled to controls: 0 for no effect and ±100 for the full control effect; potency is read from the fitted curve at half-maximal effect.
SMILES,LASV entry inh,Marburg entry inh,Sm TGR block,FMDV inh,HCV inh,RE007 growth inh
O=S(=O)(c1ccc(F)cc1)c1snnc1-c1ccccc1,?,?,35µM*,?,-22%,-12%
Cc1c(C(=O)N2CC3CCC2C3)sc2ncnc(NCc3ccco3)c12 (stereo unspecified),.,.,.,-10%,.,.
CCn1cnc2c(Nc3cccc(Cl)c3)nc(C#N)nc21,.,.,-23%,3%,.,.
CCN(CC)c1ccc(/C=C2/C(=O)ON=C2C)cc1,0%,-9%,-10%,21%,3%,21%
CCOC(=O)c1c(C)[nH]c(CCC(=O)NCc2ccccc2Cl)c1C,1%[46.1 µM],.,-5%,12%,.,.
COC(=O)c1cc(NC(=O)CN(c2cccc(OC)c2)S(=O)(=O)c2ccccc2)ccc1Cl,10µM*,16µM*,-5%,?,?,11%
CCCOc1ccccc1OCC(=O)Nc1ccc(S(=O)(=O)N2CCCC2)cc1,-11%,?,2%,0%,10µM*,13%
CO/N=C(\C(=O)N[C@@H]1C(=O)N2C(C(=O)OCOC(=O)C(C)(C)C)=C(/C=C\c3scnc3C)CS[C@H]12)c1csc(N)n1,.,.,.,1%,.,.
COc1ccc(N2CCN(C(=O)c3cc(NS(=O)(=O)c4ccc(F)cc4)ccn3)CC2)cc1,23%[46.1 µM],.,0%,-4%,.,.
C/C(=N\N=C(/N)SC1CC(=O)N(c2ccc(Br)cc2)C1=O)c1cccs1 (stereo unspecified),-28%,-3%,14µM*,4%,17%,-1%
COc1ccccc1NC(=O)C(=O)NCCC1CCCCN1S(=O)(=O)c1ccccc1 (stereo unspecified),?,?,-3%,-23%,?,12%
CCOc1ccc(C(=O)Nc2cccc(C(=O)O)c2C)cc1Cl,9.2µM*,5.8µM*,-3%,1.8µM*,0%,-3%
COc1ccc2oc(C(=O)Nc3nnc(C)s3)c(C)c2c1,7.1µM*,?,-14%,?,-7%,-30%
CC1CC(C)CN(C(=O)c2ccc3c(c2NCCO)C(=O)c2ccccc2C3=O)C1 (stereo unspecified),?,10µM*,1%,-21%,?,-9%
CCOc1ccccc1NC(c1nnc(-c2ccccc2)o1)c1ccc(F)cc1Cl (stereo unspecified),1%[46.1 µM],-18%[46.1 µM],14%,-13%,.,.
Fc1ccc(CSc2ncnc3sc4c(c23)CCCC4)cc1,-11%,-18%,-21%,-4%,11µM*,3%
Cc1cc(O)c2c(c1)C(=O)c1cccc(O)c1C2=O,-3%,24%,1%,8%,2%[8.37 µM],.
CCOc1ccc(NC(=O)Cn2c(=O)n(Cc3ccccc3)c(=O)c3c4c(sc32)CN(C(C)=O)CC4)cc1,.,-27%[46.1 µM],6%,-24%,.,.
C=CCOC(=O)N[C@@H](c1ccc(Br)cc1)C(C(C)=O)C(C)=O,.,-28%[14.2 µM],.,.,.,.
COc1ccc(NC(=O)CN2C(=O)C3(SCC(=O)N3c3ccccc3)c3ccccc32)cc1Cl (stereo unspecified),-4%[46.1 µM],.,1%,-14%,.,.
CCCC1=C(C(=O)OCC)C(c2ccco2)C(C#N)=C(N)O1 (stereo unspecified),-3%[46.1 µM],7%[46.1 µM],32µM*,7%,0%,0%
CSC(SC)=C(C#N)C(=O)c1ccccc1,?,4%[46.1 µM],11µM*,16µM*,?,16%
O=C(N/N=C/c1cccc(O)c1)c1ccc(COc2cccc3cccnc23)cc1,.,.,10%,51%,?,12%
O=C1NC(=O)C(=Cc2ccc(-c3ccccc3[N+](=O)[O-])o2)C(=O)N1,17%,?,-3%,35µM*,31%,5%
CN1CCN(S(=O)(=O)c2ccc(NC(=O)c3csc4ccccc34)cc2)CC1,14%,0%,1%,6%,10µM*,10%
COc1ccc(NC(=O)N2CCCC3(CCNCC3)C2)cc1,.,.,.,5%,.,.
